# Data: PubChem BioAssay (Tox21)
# Inconclusive results are not listed. Entries that show only a call come without a potency. Values without a mark were called inactive. The source made the active and inactive calls. Calls follow the shape of the dose curve; as a rule, active = well fitted inhibition curve with a large enough effect in the repeat runs; inconclusive = weak or mixed curves; inactive = flat fitted curve, though single readings scatter.
# Biological target: Luciferin 4-monooxygenase (Photinus pyralis) (UniProt P08659)
# Test: qHTS assay to identify small molecule inhibitors of firefly luciferase (AID 1224835); also: nearly all actives have a fitted effect of over 25% in size
# Conditions: purified P. pyralis luciferase, luminescence inhibition; series mostly up to 115 µM
# Text: U.S. Tox21 Program National Center for Advancing Translational Sciences [NCATS] NIH Chemical Genomics Center [NCGC] U.S. Environmental Protection Agency [EPA] National Institutes of Environmental Health Sciences [NIEHS] National Toxicology Program [NTP] U.S. Food and Drug Administration [FDA] Tox21 Assay Overview: Firefly (Photinus pyralis) luciferase is one of the most commonly used transcriptional reporters. Firefly luciferase reporter-gene assays are generally considered one of the most sensitive assay types (Wood, 1995; Wood, 1998). However, it was initially observed, in 1991, by Thompson et al., that compounds that resemble the substrates of firefly luciferase (FLuc) can act as competitive inhibitors of the enzyme, and that these compounds, upon interaction with luciferase in the cell, can actually stabilize the protein and increase its half-life. Previous profiling work by other groups to determine the prevalence of compounds that affect FLuc enzymatic activity (PubChem AID 411) identified that ~3% of the MLSMR library (then at ~72K) inhibited FLuc. […] Thus the Tox21 10K library is profiled for activity against FLuc using a biochemical assay of purified FLuc and KM concentrations of FLuc substrates (D-luciferin and ATP).
# These assay plates were then treated with 23nL of compound or DMSO using a Kalypsys pin tool, which allows for delivery of a 6-point interplate titration of each compound to the assay plate (quantitative HTS.) 1 uL of firefly luciferase mix (containing 50 mM Tris acetate, pH 7.6, 0.04 uM P. pyralis luciferase, 0.01% Tween, 0.05% BSA and dH2O) was then delivered by FRD to each well. Luciferase activity was then measured using a ViewLux CCD imager.
# Potency is read from the fitted curve at half-maximal effect.
# Sequence of Luciferin 4-monooxygenase (Photinus pyralis) (P08659 whole entry, looked up): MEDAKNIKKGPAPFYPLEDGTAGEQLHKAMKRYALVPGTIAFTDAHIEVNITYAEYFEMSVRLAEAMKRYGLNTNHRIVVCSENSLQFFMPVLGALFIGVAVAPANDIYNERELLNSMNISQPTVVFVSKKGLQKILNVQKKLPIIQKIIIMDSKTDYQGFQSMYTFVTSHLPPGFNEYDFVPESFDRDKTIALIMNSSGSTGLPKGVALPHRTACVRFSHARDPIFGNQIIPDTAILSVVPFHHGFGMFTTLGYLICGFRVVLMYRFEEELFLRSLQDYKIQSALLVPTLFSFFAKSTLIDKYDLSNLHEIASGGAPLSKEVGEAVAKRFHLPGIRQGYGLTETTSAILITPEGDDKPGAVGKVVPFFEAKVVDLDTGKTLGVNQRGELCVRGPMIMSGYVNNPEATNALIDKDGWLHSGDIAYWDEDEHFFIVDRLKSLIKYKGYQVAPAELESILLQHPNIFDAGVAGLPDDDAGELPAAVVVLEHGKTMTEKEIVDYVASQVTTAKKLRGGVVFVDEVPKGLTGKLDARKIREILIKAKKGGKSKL
SMILES,Potency,"activity change, negative = inhibition"
Clc1cccc(SC2CCNCC2)n1,inactive,–
ClCC(Br)CBr (stereo not given),inactive,–
Cc1cc(=O)[nH]o1,inactive,–
CCc1ccc(C(=O)NN(C(=O)c2cc(C)cc(C)c2)C(C)(C)C)cc1,inactive,–
O=[N+]([O-])c1ccc(F)c([N+](=O)[O-])c1,inactive,–
O=C(C(Cl)(Cl)Cl)C(Cl)(Cl)Cl,inactive,–
Clc1ccc(C(OCCN2CCCCC2)c2ccccc2)cc1 (stereo not given),inactive,–
II,28.3 µM (active),–
CCOP(=S)(OCC)Oc1cc(Cl)c(Br)cc1Cl,inactive,–
CC(C)(C)c1cc([N+](=O)[O-])cc([N+](=O)[O-])c1O,70.8 µM (active),–
ClCc1ccccc1,inactive,–
ClCc1cccc(Cl)c1,inactive,–
CCCCC(O)(Cn1cncn1)c1ccc(Cl)cc1Cl (stereo not given),inactive,–
O=C(O)C1(c2ccc3c(c2)OC[C@H](Cc2ccc(-c4ccccc4)cc2)[C@H]3O)CCCC1,71 µM (active),–
CC(C)=CCOc1c2occc2cc2ccc(=O)oc12,inactive,–
N#CCc1ccccc1,inactive,–
C=CC(=O)OCC(C)O (stereo not given),inactive,–
CC(C)(C)C(O)C(Oc1ccc(Cl)cc1)n1cncn1 (stereo not given),inactive,–
ClCCCCBr,inactive,–
CCOP(=S)(OCC)SCSCC,inactive,–

SMILES,Potency,"activity change, negative = inhibition"
O=[N+]([O-])c1cc(C(F)(F)F)cc([N+](=O)[O-])c1Cl,inactive,–
O=C(OC1CCCCC1)c1ccccc1C(=O)OC1CCCCC1,inactive,–
CO[C@@H]1[C@H](OC(=O)NC(=O)CCl)CC[C@]2(CO2)[C@H]1[C@@]1(C)O[C@@H]1CC=C(C)C,–,2.04% [at 23.6 µM]
C=CC(=O)NCNC(=O)C=C,inactive,–
CN(N=O)c1ccc([N+](=O)[O-])cc1,inactive,–
O=C(NCc1cccnc1)Nc1ccc([N+](=O)[O-])cc1,inactive,–
CCCCN=C=O,inactive,–
COC1=CC(=O)O[C@@H](CCc2ccccc2)C1,inactive,–
CCCCN(N=O)C(=N)N[N+](=O)[O-],inactive,–
CCCCCCCCCCOC(=O)c1ccccc1C(=O)OCCCCCCCCCC,inactive,–
O=C1CN=C(c2ccccc2)c2cc(Cl)ccc2N1CC1CC1,inactive,–
c1cc2ccc3cccc4ccc(c1)c2c34,inactive,–
CN1C(=O)NC(=O)C(C)(C2=CCCCC2)C1=O (stereo not given),inactive,–
CO/C=C(/C(=O)OC)c1ccccc1COc1cccc(C(F)(F)F)n1,inactive,–
O=C(O)COc1ccc(Cl)cc1,inactive,–
CC(Cl)C(C)Cl (stereo not given),inactive,–
C[C@@H]1CC[C@H]2[C@@H](C)C(=O)O[C@@H]3O[C@@]4(C)CC[C@@H]1[C@]32OO4,inactive,–
CCOP(O)OCC,inactive,–
C=CCC1([C@H](C)CCC)C(=O)NC(=O)NC1=O,inactive,–
COC(=O)C(Cl)C(=O)OC,inactive,–
